The campaign covered roughly 1,200 compounds. About 600 (50%) were called active. Rule as the data show it: active = inhibition above about 42%; inactive = the rest. The set was probably picked from earlier hits. This is one part of the list. Measured potencies and affinities stand elsewhere.

For orientation: inhibition means the drop in the measured response relative to a control, in per cent.

Chain of SUMO-conjugating enzyme UBC9 (Homo sapiens) (P63279 whole entry, looked up): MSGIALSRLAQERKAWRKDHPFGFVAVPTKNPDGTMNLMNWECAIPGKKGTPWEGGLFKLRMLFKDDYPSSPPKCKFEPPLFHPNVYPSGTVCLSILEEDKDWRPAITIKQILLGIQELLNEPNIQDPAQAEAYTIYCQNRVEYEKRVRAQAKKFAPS

This assay addresses SUMO-conjugating enzyme UBC9 (Homo sapiens) (UniProt P63279). Kind of assay: blockers of UBC9-mediated SUMO conjugation – biochemical, AlphaScreen, SUMOylation inhibitor project, confirmation (AID 2018). The settings on record: AlphaScreen in vitro SUMOylation assay; at 35 µM; stronger effect = higher value. A general note: Alpha assays give light when donor and acceptor beads are brought close together.
For the compound `O=C(O)CCCN1C(=O)/C(=C/c2cn(-c3ccccc3)nc2-c2cccs2)SC1=S`, the inhibition was 76% (active). Turning to `C=CCN1C(=O)N(CC=C)c2cccc3cccc1c23`, the inhibition was -10.4% (inactive). Under `CCN(CC)C(=O)C1CCCN(C(=O)Nc2ccc3nsnc3c2)C1` (stereo unspecified) stands -9% (inactive); under `Cc1cc(=O)[nH]c(SCC(=O)Nc2cccc(C(F)(F)F)c2)n1`, -20.9% (inactive); under `O=C1C=C(NCc2ccccc2)c2ccccc2C1=O`, 102% (active).

On to `CN(C)C=Nc1ccc2nc3c(cc2c1)[nH]c1ccccc13`, for which the inhibition was 20.5% (inactive). For the compound `CC1=NN(c2ccccc2)C(=O)/C1=C\c1cn(CCC#N)nc1-c1ccc(Cl)cc1`, the inhibition was 60.8% (active).

For the compound `Oc1ccc(N=Cc2ccc(OCc3ccccc3)cc2)cc1`, the inhibition is 25.2% (inactive). For `O=C(O)CSc1cc(C(=O)c2ccccc2O)cn2c(=O)c3c(-c4ccccc4)csc3nc12`, the inhibition is 99.2% (active).

Consider `CCOc1ccc(/C=N/NC(=O)c2cc(-c3ccco3)nc3ccccc23)cc1`, for which the inhibition is -1.6% (inactive). Under `CN(C)/C=N/c1nc2nccc(-c3ccc(F)cc3)n2n1` stands 1.6% (inactive); under `C=CCN(CC=C)c1nc2ccccc2nc1C(C#N)C(=O)OC(C)C` (stereo unspecified), -10.3% (inactive).

Regarding `CC1OC(Nc2cccc3ccccc23)C(O)C(O)C1O` (stereo unspecified), the inhibition was 38.7% (inactive). Regarding `Clc1ccc(-c2nnc3c4ccccc4nc(N4CCOCC4)n23)cc1Cl`, the inhibition is 4% (inactive).

As to `C=CCc1cccc(/C=N/NC(=O)CNc2cccc3ccccc23)c1O`, the inhibition is 25.1% (inactive). With `CCN(c1ccccc1)c1cc2ccccc2c(=O)[nH]1` the figure was 35.3% (inactive).

Consider `NC(=O)c1ccc(N=C2C(=O)Nc3ccc([N+](=O)[O-])cc32)cc1`, for which the inhibition is 102% (active). With `CC(C)(C)c1cc[n+](C2=C([O-])c3ccccc3C(=O)/C2=N\S(=O)(=O)c2cccs2)cc1` the figure was 90.8% (active).

Take `Oc1cccc(C=Nc2cccc3ccccc23)c1O`: the inhibition is 59% (active). With `Cc1c(C(=O)O)cccc1-c1ccc(/C=C2\SC(=O)NC2=O)o1`, the inhibition was 48.8% (active).

For `O=C(Nc1cccnc1)c1cc2cc(Br)ccc2oc1=O`, the inhibition is 34.9% (inactive).

`Cc1ccc(C(=O)N[C@H](C(=O)Nc2cc(Cl)cc(Cl)c2)C(C)C)cc1`: the inhibition was -24.1% (inactive). In the case of `COc1ccc2nc(-c3ccco3)c(-c3ccco3)nc2c1`, the inhibition was 76.8% (active). As for `O=C(Nc1cccc(N=Cc2cc(Br)cc(Br)c2O)c1)c1ccco1`, the inhibition was 24.9% (inactive). Under `CC(C)(C)OC(=O)c1c(N)n(CCCN2CCCC2=O)c2nc3ccccc3nc12` stands -0.3% (inactive); under `Cc1ccc(S(=O)(=O)N2CCCCC2)cc1NC(=O)COC(=O)c1c(F)cccc1F`, -6.2% (inactive). Under `CC(=O)Nc1cccc(NC(=S)Nc2cccc3ccccc23)c1` stands 28.9% (inactive). With `Cc1ccc(-n2nc3ccc(N)cc3n2)c(C)c1` the figure was 39.7% (inactive); with `C/C(=C\C(=O)c1ccccc1)Nc1ccc(O)cc1`, 18.7% (inactive). Take `CCCCOc1ccc(CSc2ncn[nH]2)cc1`: the inhibition was 3.3% (inactive). With `Cc1ccc(S(=O)(=O)C(C#N)c2nc3ccccc3nc2N2CC(C)OC(C)C2)cc1C` (stereo unspecified) the figure was 22.8% (inactive); with `Cc1cccn2c(=O)c3cc(C#N)c(=NC(=O)c4ccco4)n(Cc4ccco4)c3nc12`, 25.4% (inactive); with `Cc1[nH]n(-c2ccccc2)c(=O)c1C(C[N+](=O)[O-])c1ccc(Br)cc1` (stereo unspecified), 101% (active). With `CCc1c(C)c2cc(Cl)c(O)c(CN(C)C)c2oc1=O` the figure was 14.3% (inactive); with `COc1ccccc1Oc1c(C)oc2c(CN3CCN(C)CC3)c(O)ccc2c1=O`, 7% (inactive); with `COc1ccc(/C=N/N=C2/CC(C)(C)Cc3n[nH]c(=O)cc32)cc1`, 26.2% (inactive). Under `C/C(CCc1ccco1)=N\NC(=O)CNc1cccc2ccccc12` stands 6.1% (inactive); under `CCn1c2ccccc2c2c3ncc4cccn4c3ccc21`, -74.8% (inactive). For `Cc1cc(=O)[nH]c(SCC(=O)c2ccc(O)c(O)c2)n1`, the inhibition was 55.2% (active). For `CCOC(=O)NC(=O)COC(=O)c1ccc(O)cc1`, the inhibition was 24.8% (inactive).

Turning to `Cc1ccc(Cn2nnnc2CN2CCC(NC(=O)C(C)(C)C)CC2)cc1`, the inhibition is -8.9% (inactive). With `O=[N+]([O-])c1cc(C=Nc2cccc3c(O)cccc23)ccc1Cl` the figure was 33.8% (inactive); with `NC(=O)c1sc2nc(-c3ccco3)ccc2c1N`, 20% (inactive); with `O=c1c(-c2ccccc2)coc2c(CN3CCCC3)c(O)ccc12`, -8% (inactive). On to `CCOc1cc2c(C#N)c(N3CCOCC3)nc(N)c2c(N)n1`, for which the inhibition is 44.2% (active). On to `NC(=O)CC(NC(=O)Cc1ccc(Br)cc1)c1ccc(NCCOc2ccccc2)c([N+](=O)[O-])c1` (stereo unspecified), for which the inhibition is 10.7% (inactive). Consider `CC(=O)c1sc2nc(-c3ccco3)ccc2c1N`, for which the inhibition is 40% (inactive). Under `Nc1ccc2nn(-c3ccccc3)nc2c1` stands 68.1% (active); under `CCOC(=O)Cn1c2ccc(OC)cc2c2nc3ccccc3nc21`, 38.7% (inactive). Regarding `Cc1cc(C)cc(Oc2coc3c(CN(C)C)c(O)ccc3c2=O)c1`, the inhibition was 10.6% (inactive). With `CN(C)/C=C1\Oc2ccc3ccccc3c2C1=O` the figure was -1.5% (inactive). With `COC(=O)c1ccccc1NC1=C/C(=N\S(=O)(=O)c2cccs2)c2ccccc2C1=O` the figure was 102% (active); with `Cc1c(O)ccc2c(CC(=O)N[C@@H](Cc3ccc(O)cc3)C(=O)O)cc(=O)oc12`, 16.9% (inactive). Take `COc1ccc(NCc2ccc([N+](=O)[O-])s2)c(OC)c1`: the inhibition was 87% (active). As to `CC(C)NC(=S)Nc1cccc2cnccc12`, the inhibition was -0.7% (inactive). With `CCOc1c(Br)cc(/C=C2\C(=O)N(CCC#N)N=C2C)cc1OC` the figure was 8.8% (inactive). Under `CCOc1ccc(NC(=S)Nc2cccc3ccccc23)cc1` stands 4.4% (inactive). With `O=C(CSc1ccc(Br)c2cccc(Cl)c12)Nc1ccc(S(=O)(=O)Nc2nccs2)cc1` the figure was 101% (active); with `NNc1nc2c(Cl)ccc(Cl)c2s1`, 8% (inactive); with `O=C(COC(=O)c1cc(-c2cccs2)nc2ccccc12)NCc1ccco1`, 7.3% (inactive). Regarding `CC(C)N1CCC2(CC1)C(C#N)=C(N)NC(S)=C2C#N`, the inhibition is 26% (inactive).

(Values after PubChem BioAssay AID2018 (Sanford-Burnham Center for Chemical Genomics, 2009).)
